# Measurements taken from PubChem BioAssay AID1851 (National Center for Advancing Translational Sciences (NCATS), 2009).
# Hit rate of the full screen: of about 16,000 compounds, about 4,000 (25%) were called active. Roughly 26% stayed inconclusive and do not appear here. The list is a sample of the results. A number with no mark means an inactive call. The call rests on the fitted dose curve; in most records, active means well fitted curve in the direction sought with a large enough effect; inconclusive means small, poorly fitted or top-dose-only effect, or effect the other way; inactive means no such curve, though single readings can be large or run the other way. Square brackets hold non-standard residues; d marks the D form. Peptide text beside a SMILES is read from it. * marks the point of attachment. ξ: configuration not given here. Cbz = O=C(OCc1ccccc1)*; ξA = CC(N)C(=O)O
# Biological target: Cytochrome P450 2C9 (Homo sapiens) (UniProt P11712)
# Sequence (P11712 whole entry, looked up): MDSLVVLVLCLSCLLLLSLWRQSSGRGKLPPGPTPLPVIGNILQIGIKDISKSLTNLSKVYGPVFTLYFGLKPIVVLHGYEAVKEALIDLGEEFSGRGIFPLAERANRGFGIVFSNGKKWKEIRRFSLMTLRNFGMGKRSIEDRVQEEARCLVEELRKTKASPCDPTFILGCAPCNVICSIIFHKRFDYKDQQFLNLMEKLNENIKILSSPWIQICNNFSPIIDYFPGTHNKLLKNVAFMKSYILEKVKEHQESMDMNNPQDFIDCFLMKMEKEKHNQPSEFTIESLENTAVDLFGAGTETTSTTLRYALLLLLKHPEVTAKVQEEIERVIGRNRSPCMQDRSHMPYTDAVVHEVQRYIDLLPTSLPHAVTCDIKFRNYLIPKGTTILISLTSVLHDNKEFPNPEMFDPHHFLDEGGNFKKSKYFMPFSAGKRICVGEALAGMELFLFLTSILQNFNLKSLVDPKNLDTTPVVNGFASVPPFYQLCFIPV
# Experiment: Cytochrome panel assay with activity outcomes
# Conditions: recombinant CYP, pro-luciferin dealkylation, luminescence, p450-cyp2c9; series mostly up to 57.1 µM; activity, negative = inhibition: at the top concentration
# On the % scale 0 is the no-effect control and ±100 the full control effect.
Compound,"activity, negative = inhibition",AC50
CO[C@@H]1COC(=O)[C@H](COCc2ccccc2)NC(=O)C/C=C\[C@@H](C)[C@H](OC)COC(=O)[C@@H](C)NC(=O)C/C=C\[C@H]1C,-22.8% [at 11.4 µM],–
O=C(c1cnc(N2CCN(c3ncccn3)CC2)c2ccccc12)N1CCN(c2ncccn2)CC1,–,6.31 µM (active)
COCC(=O)N1CCC[C@@]2(CCN(C(=O)Nc3cccc(F)c3)C2)C1,3.07%,–
N[C@H](C(=O)O)[C@H](N)C(=O)O,17.2% [at 11.4 µM],–
C=CCn1c(SCC(=O)N2CCc3ccccc3C2)nc2ccccc2c1=O,–,0.2 µM (active)
O=C(O)c1[nH]c2c([N+](=O)[O-])cc([N+](=O)[O-])cc2c1C(=O)O,–,3.16 µM (active)
CCC(NC(=O)c1ccccc1NC(=O)c1ccco1)C(=O)NC1CCCCC1 (centres undefined),–,7.08 µM (active)
Cc1cnc2cc(Cl)ccc2c1SCC(=O)O,3.69% [at 11.4 µM],–
Cc1ccccc1-c1nc(N(C)Cc2ccco2)c2ccccc2n1,-11% [at 2.29 µM],–
N#Cc1ccccc1-c1ccc2ncnc(NC3CC3)c2c1,-9.89% [at 2.29 µM],–
Fc1ccc(Nc2nc(-c3ccoc3)nc3ccccc23)cc1,8.98% [at 2.29 µM],–
N#Cc1cccc(NC(=O)N2CC[C@@]3(CCCN(C(=O)c4ccco4)C3)C2)c1,-3.61%,–
O=C(c1ccc(Br)cc1)c1cc([N+](=O)[O-])ccc1N1CCCCC1,–,2.51 µM (active)
c1ccc(C2OCC3(CO2)COC(c2ccccc2)OC3)cc1 (centres undefined),-37.5%,–
Cc1nnc(S(=O)(=O)c2ccc(N=Nc3c(N)nc(N)nc3N)cc2)s1,-2.75% [at 11.4 µM],–
Cc1ccc(CSc2nnc3c(n2)OC2(Nc4ccccc4-3)C(=O)Nc3ccc(F)cc32)cc1 (centres undefined),–,8.91 µM (active)
O=c1cc(N2CCOCC2)oc2c(-c3ccccc3)cccc12,-20%,–
Cc1nn(C)c(Cl)c1NC(=O)OCc1ccc(F)cc1,-24%,–
COc1cc(/C=C(/C#N)c2nc3ccccc3[nH]2)ccc1OCC(=O)Nc1ccccc1C,–,3.16 µM (active)
Cc1ccc(SCN2CCCCC2)cc1 (tested in a mixture with another compound),-29.3% [at 11.4 µM],–
CCOC(=O)C1=C(C)NC(C)=C(C(=O)OC)[C@H]1c1cccc([N+](=O)[O-])c1,–,0.158 µM (active)
O=C(c1cccc(F)c1)N1CCC2(CCN(Cc3nccs3)CC2)CC1,–,15.8 µM (active)
COc1cccc(Nc2ncc3nc(-c4ccc(F)cc4)c(=O)n(C)c3n2)c1,-6.48%,–
Cc1cc(Cl)ccc1Oc1ncc(-c2ccc(Cl)cc2)cn1,-15.3%,–
CC(CC(=O)O)CC(=O)Nc1ccc(S(N)(=O)=O)cc1 (centres undefined),-16.6%,–

Compound,"activity, negative = inhibition",AC50
Brc1ccc(-c2nnc(-c3cccc(Br)c3)o2)cc1,-6.6%,–
NS(=O)(=O)c1ccc(NS(=O)(=O)c2ccc(NC(=O)c3ccc(-c4ccccc4)cc3)cc2)cc1,–,0.2 µM (active)
O=C(c1cnccn1)N1CCC2(CCCN(c3cccc(-c4ccccc4)c3)C2)CC1,–,20 µM (active)
Cc1ccc(OC(=O)c2cccc(C(=O)Oc3ccc(C)cc3)n2)cc1,-49.8%,–
O=C(NC(NCc1ccccc1)C(Cl)(Cl)Cl)c1cccnc1 (centres undefined),–,14.1 µM (active)
O=c1cc(CSc2ccccc2)[nH]c(=S)[nH]1,-6.77%,–
O=C(O)CONC(=O)c1cc(OCC(F)(F)F)ccc1OCC(F)(F)F,–,inactive
CCn1cc(C(=O)NCC(=O)OC)c2cc(OC)c(OC)cc2c1=O,-29.2%,–
CCOC(=O)c1cnc(-c2ccccc2)nc1Oc1cccc(Cl)c1,–,11.2 µM (active)
Cc1cc(OCCNCCO)cc(C)c1Cl,-7.03%,–
Cc1ccc(N(C(=O)C(F)(F)F)C(C(=O)NC2CCCCC2)c2cccs2)cc1C (centres undefined),-17.9%,–
O=[N+]([O-])c1nccn1C[C@H](O)CN1CCCCC1,0.319% [at 11.4 µM],–
CC1(C)C2([N+](=O)[O-])CN3CC1([N+](=O)[O-])CN(C2)C31CCCC1,-7.73%,–
Cc1ccc(C(=O)c2c[nH]c(C(=O)NCCCN3CCOCC3)c2)cc1,-2.52%,–
COc1ccc(-c2nc3cnc(Nc4ccccc4)nc3n(CCC#N)c2=O)cc1,7.37%,–
CC(=O)Nc1ccc([N+](=O)[O-])cn1,9.45%,–
N[C@H](CCC(=O)N[C@H](CSN=O)C(=O)NCC(=O)O)C(=O)O,–,5.01 µM (active)
O=C(Nc1cccc(F)c1)N1CCCC2(CCNCC2)C1,-19.3%,–
CC[C@H]1CN(C)[C@H]2Cc3c([nH]c4ccccc34)C(=O)C[C@H]1[C@H]2C(=O)OC,-5.96% [at 11.4 µM],–
COC(=O)[C@@]1(Cc2ccccc2)[C@@H]2C(=CC(=O)[C@H]2CC(=O)C(=O)N(C)C)CN1C(=O)c1ccccc1,-29%,–
COc1ccc(CNc2cc(-c3ccoc3)ncn2)c(OC)c1,3.4% [at 2.29 µM],–
Cc1ccc(-c2nc(-c3nccc4ccccc34)oc2-c2ccccc2)cc1,-0.601% [at 11.4 µM],–
COc1c(Cl)cc(Cl)cc1CNCCNCC(C)O (centres undefined),15.2%,–
COC(=O)c1cc(=O)n(C2CC2)c(=NC2CC2)s1,18.9%,–
CC(=O)c1c(O)c(C)c(-c2ccccc2)n(-c2ccccc2)c1=O,–,14.1 µM (active)

Compound,"activity, negative = inhibition",AC50
C=CCNC(=O)c1csc(-c2ccccc2)n1,–,15.8 µM (active)
CCn1c2ccccc2c2cc(N=C3SC(CC(=O)Nc4ccccc4)C(=O)N3C)ccc21 (centres undefined),–,0.126 µM (active)
COC(=O)CNC(=O)C(C)NC(=O)CNC(=O)OCc1ccccc1 (stereo not drawn) (Cbz-Gly-[ξA]-Gly-OMe),-11.6%,–
O=C(O)[C@@H]1[C@@H]2C[C@@H]3[C@@H](OC(=O)[C@@H]31)[C@H]2Br,-8.47% [at 11.4 µM],–
CC(C)(C)C(=O)Nc1nnc(SCC(=O)NCc2cccs2)s1,-22.3%,–
COCC(C)n1c(C)cc(C(=O)CSc2nnc(Nc3ccccc3F)s2)c1C (centres undefined),–,11.2 µM (active)
CCNc1ncc2nc(-c3ccc(OC)cc3)c(=O)n(-c3ccc(OC)cc3)c2n1,9.11%,–
COc1cc2nc(N3CCN(C(=O)c4ccco4)CC3)nc(N)c2cc1OC,15.7% [at 25.6 µM],–
CCNc1ncc2nc(C)c(=O)n(Cc3cccc(OC)c3)c2n1,–,15.8 µM (active)
Cc1ccc(Oc2ncc(CN3CCOCC3)s2)cc1,-12.5%,–
COc1ncc2ncc(=O)n(Cc3ccc(F)cc3)c2n1,-8.06%,–
FC(F)(F)c1ccccc1-c1nc(NCc2cccnc2)c2ccccc2n1,-20.3% [at 2.29 µM],–
Cc1nc(N2CCOCC2)nc(N2CCN(c3ccccc3)CC2)c1[N+](=O)[O-],–,3.16 µM (active)
CCOc1cc(S(=O)(=O)N(Cc2ccccc2)Cc2ccccc2)c(OCC)cc1-n1cnnn1,–,7.94 µM (active)
CCNc1ncc2nc(C)c(=O)n(Cc3ccc(F)cc3)c2n1,18.9%,–
CCCNC(=O)OC[C@H]1O[C@@H](CCO/N=C2/[C@H]3O[C@@H]3[C@@H](O)[C@H]3[C@H]2CCn2c(=O)n(-c4ccccc4)c(=O)n23)C=C[C@@H]1Oc1ccc(OC)cc1,-24.3% [at 11.4 µM],–
O=C1NCC2=C1C(c1ccc(Br)cc1)Nc1ccccc1N2 (centres undefined),–,8.91 µM (active)
CSCC[C@H](NC(=O)c1nn(C)c(=O)c2ccccc12)c1nc2ccccc2[nH]1,–,2 µM (active)
COC(=O)[C@@]1(Cc2ccccc2)[C@H]2c3cc(C(=O)N4CCCC4)n(CCN4CNCC4=O)c3C[C@H]2CN1C(=O)c1ccccc1,–,2 µM (active)
COCCn1c(=O)c(-c2cc(F)cc(F)c2)nc2cnc(Oc3cccc(Cl)c3)nc21,–,3.98 µM (active)
c1ccc(CCc2nc(-c3ccccc3)no2)cc1,-12.7%,–
Clc1ccc([C@H](Cn2ccnc2)OCc2csc3c(Cl)cccc23)c(Cl)c1,–,0.316 µM (active)
O=c1c(-c2ccccc2)c(O)c2cccc3c2n1CCC3,27.1%,–
Nc1nc(-c2ccccc2)c(-c2ccccc2)c(-c2nc(N)nc(-c3ccccc3)c2-c2ccccc2)n1,-3.1% [at 11.4 µM],–
Cc1ccc(NC(=S)N2CCN(CCN3C(=O)c4cccc5cccc(c45)C3=O)CC2)cc1,–,6.31 µM (active)

Compound,"activity, negative = inhibition",AC50
CC(C)CN1CCC2(CC1)CCN(C(=O)c1cccc(F)c1)CC2,0.497%,–
Cc1c(NC(=O)CSc2nnnn2C)c(=O)n(-c2ccccc2)n1C,-39%,–
O=C(Nc1nnc(CCS(=O)(=O)c2ccc(Br)cc2)s1)c1ccc([N+](=O)[O-])cc1,6.65%,–
CCCCCc1nc2c(=O)[nH]c3ccccc3c2o1,-15.2%,–
COC(=O)C/C=C\[C@@H](C)[C@@H](/C=N\O[C@@H](C)CN1CCCCc2nc(C)c(C)cc21)NS(=O)(=O)c1ccc(C)cc1,-13.5% [at 11.4 µM],–
COc1ccc(C2C(C(=O)N3CCN(C)CC3)c3ccccc3C(=O)N2C2CCCCC2)cc1 (centres undefined),-14%,–
O=C(Nc1cccn(Cc2c(Cl)cccc2Cl)c1=O)c1ccc(Cl)cc1Cl,–,3.55 µM (active)
O=S(=O)(N/N=C\c1ccc2c(c1)OCO2)c1ccc(Cl)cc1,–,1.12 µM (active)
O=C(Nc1ccc(-c2cn3ccccc3n2)cc1)c1cc(Br)ccc1O,-1.72% [at 11.4 µM],–
O=C(O)CCc1nc(-c2ccccc2-n2cccc2)no1,-3.02% [at 11.4 µM],–
CCOC(=O)N/N=C/c1ccc(F)cc1,-11%,–
NC1(C(=O)O)C[C@H](C(=O)O)[C@H](C(=O)O)C1 (some centres undefined),–,6.31 µM (active)
O=C1CC(c2cccs2)c2cc3c(cc2N1)OCO3 (centres undefined),–,15.8 µM (active)
Cc1c(Cl)c([N+](=O)[O-])nn1Cc1ccc(C(=O)N/N=C\c2cccc(Br)c2)o1,–,5.62 µM (active)
COC(=O)N1CCC2(CCCN(Cc3ccc(C#N)cc3)C2)CC1,–,12.6 µM (active)
Cc1ccc(-c2cnc(NC(=O)CCC(=O)N3CCCCC3)n2C)cc1,3.26%,–
O=C(O)CN(CCOCCOCCN(CC(=O)O)CC(=O)O)CC(=O)O,6.97%,–
O=C(O)c1cc(=O)c2c(OCC(O)COc3cccc4oc(C(=O)O)cc(=O)c34)cccc2o1,10.9% [at 25.6 µM],–
CCOC(=O)C1CCCN(C(=O)C2CCN(S(=O)(=O)N3CCC4(CC3)OCCO4)CC2)C1 (centres undefined),-23.8%,–
O=C(O)Cc1cc(I)c(Oc2ccc(O)c(I)c2)c(I)c1,–,5.01 µM (active)
Cc1cc(C)c(C#N)c(Oc2ccccc2)n1,-26.3%,–
O=C(O)c1c(-c2c3ccc(=O)cc-3oc3cc(O)ccc23)cc2ccccc2c1-c1ccccc1,13% [at 11.4 µM],–
Cc1n[nH]c(=O)n1-c1cccc(C(F)(F)F)c1,-26.8%,–
O=c1[nH]c2cc(Cl)ccc2c(O)c1-c1cccc(Oc2ccccc2)c1,-21.6%,–
